# Experimental data from PubChem BioAssay (EPA / NIEHS).
# Results filed as inconclusive are left out. Activity calls are given as the source filed them. How the source made its calls: active means hit-call score of the fitted dose curve at least 0.9, where 1 is the maximum; inconclusive means response in the unintended direction; inactive means score below 0.9.
# Assays:
# [1] = ATG_XTT_Cytotoxicity: Cytotoxicity Assessment in the Attagene TRANS-FACTORIAL HepG2 Assay (AID 2283584);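 on AC50: XTT signal for cell number as viability in transfected HepG2 cells; cells exposed to compound for 24 h before reading; active means loss of viability signal versus DMSO baseline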
# Summary of the method: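 HepG2 cells transiently transfected with GAL4-UAS multiple reporter units, dosed 24 h; cytotoxicity read by XTT as loss of signal versus DMSO baseline.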
# [2] = target: Cellular tumor antigen p53 (Homo sapiens) (UniProt P04637); assay: TOX21_p53_BLA_p2_ratio: Tox21 HCT-116 p53 Agonism Beta-lactamase Assay, Ratio, Phase 2 (AID 2283592)
# Summary of the method: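 First, HCT116 reporter cells settle for 5 h at 37C. Next, DMSO compound solutions are pinned in (217-fold dilution) and left 16 h. Finally, CCF4-AM substrate is loaded 2 h at room temperature and the 460/530 nm ratio read.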
# [3] = target: Cellular tumor antigen p53 (Homo sapiens) (UniProt P04637); assay: TOX21_p53_BLA_p3_ratio: Tox21 HCT-116 p53 Agonism Beta-lactamase Assay, Ratio, Phase 3 (AID 2283596)
# Summary of the method: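 Cells were seeded at 4000/well, rested 5 h at 37C, then dosed with DMSO compound solutions (217-fold dilution) for 16 h. CCF4-AM substrate was loaded for 2 h at room temperature, and the 460/530 nm emission ratio was fitted for gain of signal versus DMSO.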
# [4] = TOX21_p53_BLA_p4_viability: Viability Assessment in the Tox21 HCT-116 p53 Agonism Beta-lactamase Assay, Phase 4 (AID 2283597);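 further: hits lower the luminescence signal meaning cytotoxicity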
# Summary of the method: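 4000 HCT116 cells per well; 5 h attachment; compounds from DMSO, 217-fold dilution; 16 h at 37C. Then CCF4-AM, 2 h RT, followed by CellTiter-Glo, 30 min RT, luminescence. Decrease = cytotoxicity.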
# [5] = target: Cellular tumor antigen p53 (Homo sapiens) (UniProt P04637); assay: TOX21_p53_BLA_p5_ratio: Tox21 HCT-116 p53 Agonism Beta-lactamase Assay, Ratio, Phase 5 (AID 2283599)
# Summary of the method: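 Beta-lactamase reporter ratio (blue 460 nm over green 530 nm, 405 nm excitation) after 2 h CCF4-AM loading, in HCT-116 cells exposed 16 h at 37 C to compounds pinned at 217-fold dilution. Increases relative to DMSO baseline scored.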
# [6] = TOX21_p53_BLA_p5_viability: Viability Assessment in the Tox21 HCT-116 p53 Agonism Beta-lactamase Assay, Phase 5 (AID 2283600)
# Summary of the method: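 Decreased CellTiter-Glo luminescence denotes lost viability. Exposure: 16 h at 37C, 5% CO2, with compounds from DMSO stocks diluted 217-fold in wells of 4000 cells.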
# [7] = target: Cellular tumor antigen p53 (Homo sapiens) (UniProt P04637); assay: TOX21_p53_BLA_p4_ratio: Tox21 HCT-116 p53 Agonism Beta-lactamase Assay, Ratio, Phase 4 (AID 2283601)
# Summary of the method: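 Signal is the blue/green (460nm/530nm) ratio of cleaved versus uncleaved CCF4-AM substrate, read after 2 h substrate loading. Cells were HCT116 carrying the p53-responsive beta-lactamase reporter, dosed 16 h at 37C, 5% CO2; CellTiter-Glo measured in parallel.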
# [8] = TOX21_p53_BLA_p3_viability: Viability Assessment in the Tox21 HCT-116 p53 Agonism Beta-lactamase Assay, Phase 3 (AID 2283593);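 further: cells exposed to compound for 16 h before reading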
# Summary of the method: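 Cellular ATP was quantified by CellTiter-Glo luminescence, read after 30 min at room temperature. Beforehand, HCT116 cells (4000/well) received compound 5 h post-seeding, 217-fold diluted from DMSO, then incubated 16 h at 37C.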
# [9] = TOX21_p53_BLA_p2_viability: Viability Assessment in the Tox21 HCT-116 p53 Agonism Beta-lactamase Assay, Phase 2 (AID 2283591);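 further: actives lower the ATP signal meaning cytotoxicity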
# Summary of the method: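 Cytotoxicity readout: CellTiter-Glo ATP luminescence, 30 min at room temperature, after the beta-lactamase read. Cells were HCT116 exposed 16 h at 37C to compounds pin-transferred at 217-fold dilution from DMSO stocks.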
# Sequence of Cellular tumor antigen p53 (Homo sapiens) (P04637 whole entry, looked up): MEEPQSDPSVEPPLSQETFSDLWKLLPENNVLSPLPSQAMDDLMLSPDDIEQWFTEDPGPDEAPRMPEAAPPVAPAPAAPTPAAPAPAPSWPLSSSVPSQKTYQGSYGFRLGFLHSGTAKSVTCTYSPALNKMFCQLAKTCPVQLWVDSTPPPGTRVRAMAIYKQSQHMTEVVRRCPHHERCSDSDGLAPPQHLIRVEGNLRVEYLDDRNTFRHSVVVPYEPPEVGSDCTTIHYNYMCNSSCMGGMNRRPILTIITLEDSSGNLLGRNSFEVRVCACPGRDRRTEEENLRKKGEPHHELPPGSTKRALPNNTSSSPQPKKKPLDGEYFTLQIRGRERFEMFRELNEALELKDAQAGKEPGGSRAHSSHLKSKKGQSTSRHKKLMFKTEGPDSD
smiles,measurement,setting,value
C=CC[N+](C)(C)CC=C,outcome,[1],inactive
same,outcome,[2],inactive
same,outcome,[3],inactive
same,outcome,[4],inactive
same,outcome,[5],inactive
same,outcome,[6],inactive
same,outcome,[7],inactive
CC(C)[C@@H]1CC[C@@H](C)CC1=O,outcome,[1],inactive
same,outcome,[2],inactive
same,outcome,[3],inactive
same,outcome,[4],inactive
same,outcome,[5],inactive
same,outcome,[7],inactive
NNc1nc(-c2ccc(N)cc2)cs1,outcome,[1],inactive
same,outcome,[2],inactive
same,outcome,[3],inactive
same,outcome,[4],inactive
same,outcome,[5],inactive
same,outcome,[6],inactive
same,outcome,[7],inactive
Clc1ccc(Cl)c(Cl)c1Cl,outcome,[1],inactive
same,outcome,[2],inactive
same,outcome,[3],inactive
same,outcome,[4],inactive
same,outcome,[5],inactive
same,outcome,[6],inactive
same,AC50,[7],0.000436 µM (active)
O=C1O[C@@H]2[C@@H](O)[C@H](O)O[C@@H]2[C@H]1O,outcome,[1],inactive
same,outcome,[2],inactive
same,outcome,[3],inactive
same,outcome,[4],inactive
same,outcome,[5],inactive
same,outcome,[6],inactive
same,outcome,[7],inactive
CO[Si](CCCn1c(=O)n(CCC[Si](OC)(OC)OC)c(=O)n(CCC[Si](OC)(OC)OC)c1=O)(OC)OC,outcome,[1],inactive
same,outcome,[2],inactive
same,outcome,[8],inactive
same,outcome,[4],inactive
same,outcome,[7],inactive
C=C[Si](OCC)(OCC)OCC,outcome,[1],inactive
same,outcome,[8],inactive
same,outcome,[7],inactive
O=c1cc(-c2ccccc2)oc2cc(O)cc(O)c12,outcome,[1],inactive
same,outcome,[3],inactive
same,AC50,[5],22.3 µM (active)
same,outcome,[6],inactive
same,AC50,[7],46.1 µM (active)
CCCCNC(=O)NS(=O)(=O)c1ccc(C)cc1,outcome,[9],inactive
same,outcome,[2],inactive
same,outcome,[8],inactive
same,outcome,[3],inactive
same,outcome,[5],inactive
same,outcome,[6],inactive
same,outcome,[7],inactive
COc1cc(C=O)ccc1OC(=O)C(C)C,outcome,[1],inactive
same,outcome,[2],inactive
same,outcome,[3],inactive
same,outcome,[5],inactive
same,outcome,[7],inactive
O=S(=O)(O)c1cccc2c(S(=O)(=O)O)cccc12,outcome,[1],inactive
same,outcome,[3],inactive
same,outcome,[7],inactive
COC(C(=O)O)c1ccccc1 (stereo not drawn),outcome,[1],inactive
same,outcome,[2],inactive
same,outcome,[4],inactive
Nc1ccc(S(N)(=O)=O)cc1,outcome,[9],inactive
same,outcome,[2],inactive
same,outcome,[8],inactive
same,outcome,[3],inactive
same,outcome,[4],inactive
same,outcome,[5],inactive
same,outcome,[6],inactive
same,outcome,[7],inactive
CCCCN,outcome,[1],inactive
same,outcome,[8],inactive
same,outcome,[3],inactive
same,outcome,[5],inactive
OC1OC[C@@H](O)[C@H](O)[C@H]1O (stereo partly drawn),outcome,[9],inactive
same,outcome,[2],inactive
same,outcome,[8],inactive
same,outcome,[3],inactive
same,outcome,[5],inactive
same,outcome,[6],inactive
CC(C)=CCCC(C)CC=O (stereo not drawn),outcome,[1],inactive
same,outcome,[2],inactive
same,outcome,[3],inactive
same,outcome,[5],inactive
same,outcome,[7],inactive
O=Cc1ccc(F)cc1,outcome,[1],inactive
same,outcome,[2],inactive
same,outcome,[4],inactive
same,outcome,[6],inactive
same,outcome,[7],inactive
Sc1nc(S)nc(S)n1,outcome,[1],inactive
same,outcome,[8],inactive
same,outcome,[3],inactive
same,outcome,[5],inactive
same,outcome,[7],inactive
CC(C=O)Cc1ccc(C(C)C)cc1 (stereo not drawn),outcome,[1],inactive
same,outcome,[5],inactive
same,outcome,[6],inactive
CC(CCO)CCc1ccccc1 (stereo not drawn),outcome,[1],inactive
same,outcome,[2],inactive
same,outcome,[3],inactive
same,outcome,[5],inactive
same,outcome,[7],inactive
CCC(=O)OCc1ccccc1,outcome,[9],inactive
same,outcome,[2],inactive
same,outcome,[8],inactive
same,outcome,[3],inactive
same,outcome,[4],inactive
same,outcome,[5],inactive
same,outcome,[6],inactive
same,outcome,[7],inactive
C=CC(=O)OCCn1c(=O)n(CCOC(=O)C=C)c(=O)n(CCOC(=O)C=C)c1=O,AC50,[1],71 µM (active)
same,outcome,[8],inactive
same,AC50,[4],15.4 µM (active)
same,outcome,[5],inactive
same,outcome,[6],inactive
same,outcome,[7],inactive
O=C1CCCCCCCCCCCCCCO1,outcome,[1],inactive
same,outcome,[2],inactive
same,outcome,[5],inactive
same,outcome,[6],inactive
same,outcome,[7],inactive
COc1ccc(OC)c(OC)c1,outcome,[1],inactive
same,outcome,[8],inactive
same,outcome,[3],inactive
same,outcome,[5],inactive
same,outcome,[6],inactive
same,outcome,[7],inactive
O=S(=O)(O)c1ccc(O)c2ncccc12,outcome,[1],inactive
same,outcome,[3],inactive
same,outcome,[5],inactive
same,outcome,[6],inactive
same,outcome,[7],inactive
CCO[Si](CCCS)(OCC)OCC,outcome,[1],inactive
same,outcome,[8],inactive
same,outcome,[5],inactive
O=C(O)c1cn(C2CC2)c2cc(N3CCNCC3)c(F)cc2c1=O,outcome,[1],inactive
same,outcome,[4],inactive
same,outcome,[6],inactive
CCCCc1ccc(N)cc1,outcome,[1],inactive
same,outcome,[8],inactive
same,outcome,[3],inactive
same,outcome,[4],inactive
same,outcome,[5],inactive
same,outcome,[7],inactive
Cc1ccc(C=O)s1,outcome,[1],inactive
same,outcome,[2],inactive
same,outcome,[4],inactive
same,outcome,[5],inactive
same,outcome,[6],inactive
same,outcome,[7],inactive
CC1(C)[C@H]2CC[C@]1(C)[C@H](O)C2,outcome,[9],inactive
same,outcome,[2],inactive
same,outcome,[8],inactive
same,outcome,[3],inactive
same,outcome,[4],inactive
same,outcome,[5],inactive
same,outcome,[6],inactive
CCCCCCOC(=O)CCCCC,outcome,[1],inactive
same,outcome,[2],inactive
same,outcome,[3],inactive
same,outcome,[5],inactive
same,outcome,[7],inactive
CCCCCCCCCCCCCC(=O)O,outcome,[9],inactive
same,outcome,[2],inactive
same,outcome,[8],inactive
same,outcome,[3],inactive
same,outcome,[5],inactive
same,outcome,[6],inactive
same,outcome,[7],inactive
